Assay [1] concerns the target Glucocorticoid receptor (Homo sapiens) (UniProt P04150). Put plainly: qHTS assay for small molecule agonists of glucocorticoid receptor signaling (AID 588532; active means well fitted curve in the direction sought with a large enough effect in the signal ratio, with a control signal flat; the % refers to the signal ratio;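 further: 100% = dexamethasone at 0.1 µM and 0% = DMSO only wells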). Conditions: HeLa MMTV-bla, beta-lactamase ratio, agonist, 18 h; stronger effect = higher value; percent of dexamethasone control, DMSO zero. An outline of the steps: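 Quantitative HTS using CellSensor MMTV-bla HeLa cells in charcoal/dextran-treated serum; compounds tested up to 92 uM. After 18 h at 37 C, CCF4 dye reported reporter induction.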

For assay [2] the target is unchanged. Put plainly: qHTS assay for small molecule antagonists of glucocorticoid receptor signaling (AID 588533; active means well fitted inhibition curve with a large enough effect in the signal ratio, with a control signal flat, not every such curve was filed as active; the % refers to the signal ratio;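 further: cells stimulated with 2 nM dexamethasone as agonist; on the % scale 0 is the no-effect control and ±100 the full control effect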). Particulars: HeLa MMTV-bla, GRE beta-lactamase ratio, antagonist mode, 18 h; series mostly up to 76.8 µM. Put shortly: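 Antagonist-mode qHTS: compound titrations added to GRE-bla HeLa cells, then dexamethasone 2 nM final; 18 h, 37 C. CCF4 FRET fluorescence normalized to dexamethasone and DMSO; IC50 from Hill fit.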

Assay [3] is described as follows: qHTS assay for small molecule antagonists of peroxisome proliferator-activated receptor delta signaling (AID 588535; active means well fitted inhibition curve with a large enough effect in the signal ratio, with a control signal flat, not every such curve was filed as active; the % refers to the signal ratio;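 on max response: cells co-treated with a PPAR-delta agonist as stimulator during compound exposure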). Particulars: HEK293T PPARd-UAS-bla, beta-lactamase FRET ratio, 18 h; 460 nm channel. Put shortly:
(§1)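 HEK293T PPAR-delta-UAS-bla cells, 4000/well, 2% charcoal/dextran FBS; 5 h 37 C; cpd titration; 18 h 37 C; CCF4 2 h RT; FI 460/530 nm; Hill fit → IC50, efficacy.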

Assay [4] concerns the target Peroxisome proliferator-activated receptor delta (Homo sapiens) (UniProt Q03181). Described as above. Conditions: HEK293T PPARd-UAS-bla, beta-lactamase FRET ratio, 18 h; series mostly up to 76.7 µM. An outline of the steps:
as §1

The target of assay [5] is Peroxisome proliferator-activated receptor gamma (Homo sapiens) (UniProt P37231). Briefly: qHTS assay for small molecule agonists of peroxisome proliferator-activated receptor gamma signaling (AID 588536; active means well fitted curve in the direction sought with a large enough effect in the signal ratio, with a control signal flat, not every such curve was filed as active; the % refers to the signal ratio;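 further: 0% = DMSO basal wells and 100% = rosiglitazone at 2 µM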). Particulars: HEK293 PPARg-UAS-bla, beta-lactamase ratio, 16 h, percent of rosiglitazone response, DMSO as zero; series mostly up to 76.7 µM. Put shortly:
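GeneBLAzer PPAR-gamma-UAS-bla HEK293 cells in 1% charcoal/dextran-treated FBS medium were treated 16 h at 37 C with compounds. Beta-lactamase activity was read by CCF4 ratio (460/530 nm). Response was normalized to 2 uM rosiglitazone (100%) and DMSO, then Hill-fitted for EC50 and efficacy.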

Assay [6] addresses Vitamin D3 receptor (Homo sapiens) (UniProt P11473). Put plainly: qHTS assay for small molecule antagonists of vitamin D receptor signaling (AID 588541).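 Further: receptor activated by calcitriol during compound treatment; on the % scale 0 is the no-effect control and ±100 the full control effect.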 Conditions: HEK293T VDR-UAS-bla, beta-lactamase ratio, antagonist mode; series mostly up to 76.7 µM. An outline of the steps: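 Antagonist-mode beta-lactamase reporter assay: HEK293T VDR-UAS-bla cells were exposed to titrated compound alongside 1-alpha,25-dihydroxyvitamin D3 at 3 nM final for 16 h. Values were normalized to the 50 nM agonist control and DMSO basal, with IC50 and efficacy from Hill equation fits.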

Assay [7] has the same target. Put plainly: qHTS assay for small molecule agonists of vitamin D receptor signaling (AID 588543).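 Further: 0% = DMSO basal and 100% = reference agonist control.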 Conditions: HEK293T VDR-UAS-bla, beta-lactamase ratio, 16 h; series mostly up to 76.8 µM. Put shortly:
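Measured: β-lactamase reporter activity (CCF4, 405 nm excitation, 460/530 nm emission) in HEK293T VDR-UAS-bla cells after 16 h compound exposure at 37 °C. Normalization against 50 nM 1α,25-dihydroxyvitamin D3 and DMSO; Hill-fit EC50.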

Assay [8] in a line: qHTS assay for small molecule agonists of retinoid X receptor alpha signaling (AID 588544).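 On activation: 0% = DMSO basal wells and 100% = reference agonist.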 Conditions: HEK293T RXRa-UAS-bla, beta-lactamase reporter, 18 h; 530 nm emission.
Assay [9] has as its target Retinoic acid receptor RXR-alpha (Homo sapiens) (UniProt P19793). The assay is described as above. Conditions: HEK293T RXRa-UAS-bla, beta-lactamase reporter, 18 h; series mostly up to 76.7 µM.
Assay [10] addresses Thyroid hormone receptor beta (Homo sapiens) (UniProt P10828). Briefly: qHTS assay for small molecule agonists of thyroid hormone receptor beta signaling (AID 588545).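 Further: 0% = DMSO only and 100% = 10 nM T3.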 Particulars: TR-UAS-bla GripTite HEK 293, beta-lactamase ratio, agonist mode, 18 h, percent of T3 response, DMSO as zero; series mostly up to 76.7 µM. Put shortly: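 Efficacy and EC50 values derive from Hill fits of qHTS titration data, normalized to 10 nM T3 and DMSO-only wells. HEK 293 reporter cells were stimulated for 18 hrs at 37 C, with beta-lactamase activity measured by CCF4 fluorescence.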

The nature of assay [11]: qHTS assay for small molecule antagonists of retinoid X receptor alpha signaling (AID 588546; active means well fitted inhibition curve with a large enough effect in the signal ratio, with a control signal flat, not every such curve was filed as active; the % refers to the signal ratio;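 further: cells stimulated with 9-cis-retinoic acid as agonist; on the % scale 0 is the no-effect control and ±100 the full control effect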). Conditions: HEK293T RXRa-UAS-bla, beta-lactamase ratio, antagonist mode; measured here: W530 green channel, cytotoxicity proxy. Put shortly: (§2)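 Beta-lactamase reporter inhibition, read as CCF4 fluorescence ratio (ex 405, em 460/530 nm) after 2 h at RT. HEK293T UAS-bla cells, 2500/well, were stimulated with 9-cis-RA at 500 or 100 nM final alongside test compound for 18 h at 37 C.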

Assay [12] has as its target Retinoic acid receptor RXR-alpha (Homo sapiens) (UniProt P19793). Described as above. Particulars: HEK293T RXRa-UAS-bla, beta-lactamase ratio, antagonist mode. An outline of the steps:
as §2

The target in assay [13] is Thyroid hormone receptor beta (Homo sapiens) (UniProt P10828). Put plainly: qHTS assay for small molecule antagonists of thyroid hormone receptor beta signaling (AID 588547; active means well fitted inhibition curve with a large enough effect in the signal ratio, with a control signal flat, not every such curve was filed as active; the % refers to the signal ratio;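 further: cells stimulated with 0.4 nM T3 agonist during compound exposure; on the % scale 0 is the no-effect control and ±100 the full control effect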). Conditions: TR-UAS-bla HEK293, beta-lactamase ratio, antagonist mode, 18 h. Put shortly:
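Inhibition of T3-driven (0.4nM final) beta-lactamase reporter activity was measured over 0.59 nM to 92 uM compound after 18 h at 37 C. The cells were GripTite HEK293 TR-UAS-bla in charcoal/dextran-stripped serum, with CCF4 ratio read-out and IC50 from Hill fits.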

Assay [14] deals with Voltage-gated inwardly rectifying potassium channel KCNH2 (Homo sapiens) (UniProt Q12809). Put plainly: qHTS Assay for Small Molecule Inhibitors of the Human hERG Channel Activity (AID 588834; active means well fitted inhibition curve with a large enough effect;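 further: top concentration of the series differs between compounds; on the % scale 0 is the no-effect control and ±100 the full control effect; lower thallium flux fluorescence means stronger hERG block; nearly all actives have a fitted effect of over 50% in size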). Conditions: U2OS BacMam hERG, FluxOR thallium flux fluorescence; series mostly up to 92.2 µM. An outline of the steps:
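Blockade is seen as reduced FluxOR thallium-flux fluorescence in U2OS cells expressing hERG from a BacMam construct, in Opti-MEM with 2% FCS. Concentration-response data fitted to the Hill equation for AC50.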

Assay [15] in a line: qHTS assay for small molecule activators of the nuclear factor-kappa B (NF-kB) signaling pathway (AID 651749; active means well fitted activation curve with a large enough effect in the signal ratio; the % refers to the signal ratio; further: % of control where 0% means no effect). Particulars: NF-kB-bla ME-180 cells, beta-lactamase FRET ratio, 16 h; stronger effect = higher value. Put shortly: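 Readout: beta-lactamase reporter driven by an NF-kB response element, detected fluorescently as loss of FRET. Cells were the ME-180 line, treated 16 hr at 37C with pin-transferred compound.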

Assay [16] can be described thus: qHTS assay for small molecule agonists of the antioxidant response element (ARE) signaling pathway (AID 651741; active means well fitted activation curve with a large enough effect in the signal ratio; the % refers to the signal ratio; further: % of control where 0% means no effect). Particulars: HepG2 ARE-bla reporter, beta-lactamase FRET ratio, 16 h; series mostly up to 96 µM. An outline of the steps:
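Quantitative HTS in HepG2 cells stably expressing an ARE-beta-lactamase reporter; 16 h compound exposure at 37 C, followed by 2 h room-temperature incubation with LiveBLAzer B/G FRET substrate and fluorescence measurement.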

Assay [17] in a line: qHTS assay for small molecule activators of the p53 signaling pathway (AID 651743; active means well fitted activation curve with a large enough effect in the signal ratio, not every such curve was filed as active; the % refers to the signal ratio; further: % of control where 0% means no effect). Conditions: HCT-116 p53RE-bla, beta-lactamase FRET ratio, 16 h; stronger effect = higher value. Put shortly: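 Read-out is fluorescence intensity from the LiveBLAzer B/G FRET substrate, added for 2 hours at room temperature after HCT-116 p53RE-bla cells had been incubated with compounds for 16 hours at 37 C.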

Results filed as inconclusive are left out. Activity calls are given as the source filed them. Unless noted, the call rests on the fitted dose curve.

Peroxisome proliferator-activated receptor gamma (Homo sapiens), sequence (P37231 whole entry, looked up): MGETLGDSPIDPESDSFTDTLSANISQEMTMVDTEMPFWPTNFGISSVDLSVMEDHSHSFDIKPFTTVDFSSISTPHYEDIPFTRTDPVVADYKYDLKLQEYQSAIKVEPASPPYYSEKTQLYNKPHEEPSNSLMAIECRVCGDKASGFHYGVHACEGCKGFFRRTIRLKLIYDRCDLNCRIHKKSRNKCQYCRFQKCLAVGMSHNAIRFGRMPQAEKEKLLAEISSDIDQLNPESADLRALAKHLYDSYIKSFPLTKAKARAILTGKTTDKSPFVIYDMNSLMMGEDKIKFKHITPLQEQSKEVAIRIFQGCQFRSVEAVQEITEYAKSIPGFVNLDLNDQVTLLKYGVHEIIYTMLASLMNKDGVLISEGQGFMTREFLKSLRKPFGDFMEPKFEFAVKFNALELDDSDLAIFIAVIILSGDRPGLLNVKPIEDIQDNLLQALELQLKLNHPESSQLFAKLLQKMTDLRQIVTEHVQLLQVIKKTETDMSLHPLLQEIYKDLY
Peroxisome proliferator-activated receptor delta (Homo sapiens), sequence (Q03181 whole entry, looked up): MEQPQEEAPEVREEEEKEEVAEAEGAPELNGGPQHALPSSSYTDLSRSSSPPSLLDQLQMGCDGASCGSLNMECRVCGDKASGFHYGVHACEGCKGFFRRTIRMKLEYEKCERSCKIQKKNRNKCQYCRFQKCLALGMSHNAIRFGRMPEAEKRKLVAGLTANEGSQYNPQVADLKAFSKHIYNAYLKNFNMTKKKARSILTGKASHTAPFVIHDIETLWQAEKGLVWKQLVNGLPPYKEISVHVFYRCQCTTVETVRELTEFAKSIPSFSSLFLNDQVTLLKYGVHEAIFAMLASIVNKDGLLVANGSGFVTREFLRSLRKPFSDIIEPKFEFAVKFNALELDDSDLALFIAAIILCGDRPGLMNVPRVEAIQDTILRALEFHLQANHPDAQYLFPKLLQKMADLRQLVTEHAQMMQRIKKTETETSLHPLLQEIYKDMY
Vitamin D3 receptor (Homo sapiens), sequence (P11473 whole entry, looked up): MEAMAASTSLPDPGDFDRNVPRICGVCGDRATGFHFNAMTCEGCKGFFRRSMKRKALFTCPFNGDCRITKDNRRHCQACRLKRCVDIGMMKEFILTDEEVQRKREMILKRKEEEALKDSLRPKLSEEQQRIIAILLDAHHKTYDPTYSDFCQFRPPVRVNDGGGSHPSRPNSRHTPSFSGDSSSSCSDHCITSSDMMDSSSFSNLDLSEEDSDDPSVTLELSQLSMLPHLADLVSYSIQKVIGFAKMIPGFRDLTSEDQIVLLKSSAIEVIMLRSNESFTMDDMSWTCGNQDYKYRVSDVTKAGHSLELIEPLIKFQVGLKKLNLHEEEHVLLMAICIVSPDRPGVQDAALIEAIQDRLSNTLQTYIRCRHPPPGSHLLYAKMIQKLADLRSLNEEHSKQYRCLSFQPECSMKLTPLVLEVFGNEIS
Voltage-gated inwardly rectifying potassium channel KCNH2 (Homo sapiens), sequence (Q12809 whole entry, looked up): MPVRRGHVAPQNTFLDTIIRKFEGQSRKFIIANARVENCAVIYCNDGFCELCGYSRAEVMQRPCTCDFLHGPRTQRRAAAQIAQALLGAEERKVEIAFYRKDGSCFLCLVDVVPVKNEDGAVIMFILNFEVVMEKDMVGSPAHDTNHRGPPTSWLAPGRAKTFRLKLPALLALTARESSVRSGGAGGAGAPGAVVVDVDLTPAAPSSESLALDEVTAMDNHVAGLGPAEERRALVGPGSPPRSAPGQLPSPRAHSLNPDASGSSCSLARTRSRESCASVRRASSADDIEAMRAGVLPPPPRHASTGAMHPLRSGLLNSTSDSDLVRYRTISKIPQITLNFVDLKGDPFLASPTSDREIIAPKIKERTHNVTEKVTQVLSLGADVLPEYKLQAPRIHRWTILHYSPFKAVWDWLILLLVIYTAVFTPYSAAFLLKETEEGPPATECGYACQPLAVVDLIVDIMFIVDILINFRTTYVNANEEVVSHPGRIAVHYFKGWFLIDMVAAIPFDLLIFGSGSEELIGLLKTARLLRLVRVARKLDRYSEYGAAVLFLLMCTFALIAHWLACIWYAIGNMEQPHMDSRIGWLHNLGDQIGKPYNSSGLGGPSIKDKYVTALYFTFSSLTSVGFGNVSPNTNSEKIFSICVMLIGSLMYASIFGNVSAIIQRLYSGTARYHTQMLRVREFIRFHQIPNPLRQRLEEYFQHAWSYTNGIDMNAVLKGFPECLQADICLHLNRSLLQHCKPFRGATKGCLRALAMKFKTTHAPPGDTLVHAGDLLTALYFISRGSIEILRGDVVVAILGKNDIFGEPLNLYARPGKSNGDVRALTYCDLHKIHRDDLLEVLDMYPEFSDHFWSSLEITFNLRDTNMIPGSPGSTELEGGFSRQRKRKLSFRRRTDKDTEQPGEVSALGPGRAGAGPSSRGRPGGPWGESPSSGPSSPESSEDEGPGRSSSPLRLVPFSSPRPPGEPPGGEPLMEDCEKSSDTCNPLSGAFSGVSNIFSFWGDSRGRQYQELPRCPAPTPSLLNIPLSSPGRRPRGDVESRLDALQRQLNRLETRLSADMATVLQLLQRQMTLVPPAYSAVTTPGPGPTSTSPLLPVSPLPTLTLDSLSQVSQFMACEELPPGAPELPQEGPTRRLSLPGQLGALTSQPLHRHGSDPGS
Thyroid hormone receptor beta (Homo sapiens), sequence (P10828 whole entry, looked up): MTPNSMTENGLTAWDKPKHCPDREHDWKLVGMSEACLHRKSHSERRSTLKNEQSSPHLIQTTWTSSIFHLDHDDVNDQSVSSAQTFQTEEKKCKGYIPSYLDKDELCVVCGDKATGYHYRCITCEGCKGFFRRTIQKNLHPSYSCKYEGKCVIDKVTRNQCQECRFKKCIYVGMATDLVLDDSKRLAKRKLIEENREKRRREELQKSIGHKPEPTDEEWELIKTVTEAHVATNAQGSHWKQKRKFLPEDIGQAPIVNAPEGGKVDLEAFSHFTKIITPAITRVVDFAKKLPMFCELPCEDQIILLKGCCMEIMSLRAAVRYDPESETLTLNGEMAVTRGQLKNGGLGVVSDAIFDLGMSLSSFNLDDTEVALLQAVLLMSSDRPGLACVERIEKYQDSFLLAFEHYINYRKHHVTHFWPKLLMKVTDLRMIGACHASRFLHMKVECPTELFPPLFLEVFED
Glucocorticoid receptor (Homo sapiens), sequence (P04150 whole entry, looked up): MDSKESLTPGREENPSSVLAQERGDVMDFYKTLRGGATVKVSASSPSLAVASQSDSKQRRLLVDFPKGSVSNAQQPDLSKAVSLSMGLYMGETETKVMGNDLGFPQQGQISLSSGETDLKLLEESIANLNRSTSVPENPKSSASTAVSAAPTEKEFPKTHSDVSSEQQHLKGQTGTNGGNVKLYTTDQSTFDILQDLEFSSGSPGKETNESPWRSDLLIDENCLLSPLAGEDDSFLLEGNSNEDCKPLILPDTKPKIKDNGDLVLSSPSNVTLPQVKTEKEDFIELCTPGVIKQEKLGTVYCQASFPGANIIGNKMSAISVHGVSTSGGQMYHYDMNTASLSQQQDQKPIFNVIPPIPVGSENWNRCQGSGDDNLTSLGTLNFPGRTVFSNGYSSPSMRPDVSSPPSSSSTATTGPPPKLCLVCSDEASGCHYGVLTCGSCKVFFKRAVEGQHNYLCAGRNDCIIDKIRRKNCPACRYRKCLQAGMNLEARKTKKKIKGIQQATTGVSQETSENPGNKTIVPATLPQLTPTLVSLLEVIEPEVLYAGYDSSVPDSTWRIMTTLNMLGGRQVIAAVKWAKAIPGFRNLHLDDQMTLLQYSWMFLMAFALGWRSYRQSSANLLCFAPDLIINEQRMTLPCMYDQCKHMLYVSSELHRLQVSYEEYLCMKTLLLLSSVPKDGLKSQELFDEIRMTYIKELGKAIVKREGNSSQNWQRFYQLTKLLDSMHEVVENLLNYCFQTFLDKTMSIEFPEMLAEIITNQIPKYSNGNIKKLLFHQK
Retinoic acid receptor RXR-alpha (Homo sapiens), sequence (P19793 whole entry, looked up): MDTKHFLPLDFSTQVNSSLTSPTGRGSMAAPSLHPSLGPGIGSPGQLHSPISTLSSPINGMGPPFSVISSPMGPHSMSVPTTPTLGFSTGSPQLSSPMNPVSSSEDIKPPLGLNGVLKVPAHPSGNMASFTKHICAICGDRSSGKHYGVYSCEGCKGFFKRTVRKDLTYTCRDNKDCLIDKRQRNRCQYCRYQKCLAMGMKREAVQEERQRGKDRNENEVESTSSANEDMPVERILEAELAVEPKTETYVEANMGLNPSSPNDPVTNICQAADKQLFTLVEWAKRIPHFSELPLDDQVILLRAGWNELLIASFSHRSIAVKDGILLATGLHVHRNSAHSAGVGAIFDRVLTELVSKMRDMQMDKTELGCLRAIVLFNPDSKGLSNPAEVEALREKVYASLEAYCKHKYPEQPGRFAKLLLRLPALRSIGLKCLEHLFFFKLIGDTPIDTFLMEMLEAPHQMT

Turning to `Nc1cccc(O)c1`, the activation in assay [1] was -1.32% (inactive); in assay [15], -1.16% (inactive). In addition, the outcome in assay [2], in [5], in [6], in [7], in [9] and in assay [10] was inactive. The max response in assay [3] was 11.9%; in [8], -4.39%; in assay [11] it was 6.84%; in assay [12], 1.85% (inactive). For the same molecule, the Potency result in assay [4] and in assay [14] was “inactive” each time. In assay [13], the activity change % (negative = inhibition) is -7.53% (inactive).

In the case of `Nc1cccc(S(=O)(=O)O)c1`, the activation in assay [1] is -6.32% (inactive); in [17], -1.01% (inactive); in assay [15], -0.968% (inactive). In addition, the outcome in assay [2], in assay [5], in assay [6], in [7], in [9] and in assay [10] was inactive. The max response in assay [3] was -7.97%; in assay [8], 8.69%; in [11], -5.6%; in assay [12] it was 16.1% (inactive). Besides, the Potency result in [4], in [14] and in assay [16] was “inactive” each time. Moreover, the activity change % (negative = inhibition) in assay [13] was -28.7% (inactive).

As for `Cc1cc(C)cc(O)c1`, the activation was -1.28% (inactive) in assay [1] and -2.15% (inactive) in assay [17]. For the same molecule, the outcome in [2], in assay [5], in assay [6], in assay [7], in assay [9] and in assay [10] was inactive. For the same molecule, the max response in [3] is 32.1%; in [8] it was 0.806%; in [11], -5.75%; in [12], 24.6% (inactive). The Potency entry in assay [4], in assay [14] and in assay [16] was “inactive” each time.

Turning to `CCCCCCC(=O)O`, the figures for the activation in assay [1] and in [17] were 2.07% (inactive) and -5.16% (inactive), respectively. Also, the result in assay [2], in [6], in [7], in assay [9] and in assay [10] was inactive. Moreover, the max response in assay [3] is -11.6%; in assay [8], -3.5%; in assay [11], -1.09%; in assay [12], 7.92% (inactive). The Potency result in assay [4] and in assay [14] was “inactive” each time. For the same molecule, in assay [13], the activity change % (negative = inhibition) was -7.74% (inactive).

`Cc1c(N)cccc1[N+](=O)[O-]`: the activation in [1] was -3.4% (inactive); in assay [17] it was -0.892% (inactive). For the same molecule, the outcome in assay [2], in [5], in assay [9] and in [10] was inactive. In addition, the max response in assay [3] is -31.1%; in assay [8] it was -2.78%; in assay [11] it was -6.48%; in assay [12], -2.95% (inactive). Also, the Potency result in [4] and in [14] was “inactive” in each case. Moreover, the activity change % (negative = inhibition) in assay [13] is -5.59% (inactive).

Take `Fc1ccccc1`: the activation in assay [1] was 1.06% (inactive); in assay [15] it was 0.343% (inactive). Besides, the result in assay [2], in assay [6], in assay [9] and in assay [10] was inactive. Moreover, the max response in assay [3] was 0.384%; in assay [8], -11.1%; in [11], -11.6%; in [12], -5.23% (inactive). Further, the Potency entry in assay [4], in assay [14] and in [16] was “inactive” throughout.

On to `CCCCC(=O)N(C)C`, for which the activation in assay [1] was -1.2% (inactive); in assay [17], -1.85% (inactive); in assay [15], -0.0165% (inactive). The outcome in [2], in [5], in [6], in assay [7], in [9] and in assay [10] was inactive. Further, the max response is -15% in [3], -11.8% in assay [8], -2.95% in assay [11] and 11.5% (inactive) in [12]. In addition, in assay [4], the Potency entry was “inactive”. The activity change % (negative = inhibition) in assay [13] is 6.71% (inactive).

Source of the values: PubChem BioAssay (NCATS).
